According to PubChem BioAssay AID1159580 (chemical genetic matrix, 2015):
Among all 5,500 compounds or so, about 2,000 (36%) were called active. About 18% were inconclusive and are not listed. Rule as the data show it: active = normalized growth mostly below about 0.91 (no sharp cut-off); inconclusive = no clear call, values can overlap the other calls; inactive = mostly above about 0.92. The list shows a part of the results.

Experiment: chemical genetic growth profiling, strain panel (AID 1159580);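 also: tested at 20 µM; growth read once vehicle control cultures reached saturation at 30 °C; 1 = growth at the plate median or of vehicle wells; lower values mean less growth of the strain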
Conditions: growth OD

Measured: normalized growth

CC(=O)NCCCCCC(=O)O
inactive: S. cerevisiae deletion strains, locus YJL187C, strain SWE1, hits give low values 1.01 | S. cerevisiae deletion strains, locus YJR043C, strain POL32, hits give low values 1.01 | S. cerevisiae deletion strains, locus YJR075W, strain HOC1, hits give low values 1.02 | S. cerevisiae deletion strains, locus YKL009W, strain mrt4, hits give low values 0.997 | S. cerevisiae deletion strains, locus YKL068W, hits give low values 0.994 | S. cerevisiae deletion strains, locus YKL085W, strain MDH1 (second series), hits give low values 0.989 | S. cerevisiae deletion strains, locus YKL085W, strain MDH1, hits give low values 0.989 | S. cerevisiae deletion strains, locus YKL160W, strain elf1, hits give low values 1.03 | S. cerevisiae deletion strains, locus YKL190W, strain CNB1, hits give low values 1.01 | S. cerevisiae deletion strains, locus YKR001C, strain vps1, hits give low values 1.01 | S. cerevisiae deletion strains, locus YKR026C, strain gcn3, hits give low values 0.963 | S. cerevisiae deletion strains, locus YKR091W, strain srl3, hits give low values 0.985 | S. cerevisiae deletion strains, locus YLL001W, strain dnm1, hits give low values 1.01 | S. cerevisiae deletion strains, locus YLL026W, hits give low values 1.01 | S. cerevisiae deletion strains, locus YLL041C, strain sdh2, hits give low values 0.994 | S. cerevisiae deletion strains, locus YLR027C, strain aat2, hits give low values 1.02 | S. cerevisiae deletion strains, locus YLR039C, strain RIC1, hits give low values 1.04 | S. cerevisiae deletion strains, locus YLR058C, strain SHM2, hits give low values 1.02 | S. cerevisiae deletion strains, locus YLR102C, strain apc9, hits give low values 0.989 | S. cerevisiae deletion strains, locus YLR221C, strain rsa3, hits give low values 1 | S. cerevisiae deletion strains, locus YLR258W, strain gsy2, hits give low values 0.992 | S. cerevisiae deletion strains, locus YLR262C, strain YPT6 (second series), hits give low values 1.02 | S. cerevisiae deletion strains, locus YLR262C, strain YPT6, hits give low values 1.07 | S. cerevisiae deletion strains, locus YLR268W, strain sec22, hits give low values 0.996 | S. cerevisiae deletion strains, locus YLR320W, strain mms22, hits give low values 1 | S. cerevisiae deletion strains, locus YLR330W, strain CHS5, hits give low values 1.01 | S. cerevisiae deletion strains, locus YLR342W, strain FKS1 (second series), hits give low values 1 | S. cerevisiae deletion strains, locus YLR342W, strain FKS1, hits give low values 0.982 | S. cerevisiae deletion strains, locus YLR357W, strain rsc2, hits give low values 1.01 | S. cerevisiae deletion strains, locus YLR370C, strain arc18, hits give low values 0.991 | S. cerevisiae deletion strains, locus YLR371W, strain rom2, hits give low values 0.983 | S. cerevisiae deletion strains, locus YLR384C, strain iki3, hits give low values 0.983 | S. cerevisiae deletion strains, locus YLR418C, strain cdc73, hits give low values 0.963 | S. cerevisiae deletion strains, locus YML016C, strain PPZ1, hits give low values 1.01 | S. cerevisiae deletion strains, locus YML032C, strain rad52, hits give low values 0.986 | S. cerevisiae deletion strains, locus YML120C, strain ndi1, hits give low values 1.01 | S. cerevisiae deletion strains, locus YML124C, strain tub3, hits give low values 0.989 | S. cerevisiae deletion strains, locus YMR058W, strain fet3, hits give low values 0.981 | S. cerevisiae deletion strains, locus YMR078C, strain ctf18, hits give low values 1 | S. cerevisiae deletion strains, locus YMR125W, strain sto1, hits give low values 0.986 | S. cerevisiae deletion strains, locus YMR129W, hits give low values 0.976 | S. cerevisiae deletion strains, locus YMR205C, strain PFK2, hits give low values 0.968 | S. cerevisiae deletion strains, locus YMR223W, strain ubp8, hits give low values 0.976 | S. cerevisiae deletion strains, locus YMR231W, strain pep5, hits give low values 0.978 | S. cerevisiae deletion strains, locus YMR307W, strain GAS1, hits give low values 1.01 | S. cerevisiae deletion strains, locus YNL067W, strain RPL9B, hits give low values 1.02 | S. cerevisiae deletion strains, locus YNL071W, strain lat1, hits give low values 0.989 | S. cerevisiae deletion strains, locus YNL209W, strain ssb2, hits give low values 0.994 | S. cerevisiae deletion strains, locus YNL233W, strain BNI4, hits give low values 1.03 | S. cerevisiae deletion strains, locus YNL248C, strain rpa49, hits give low values 1.01 | S. cerevisiae deletion strains, locus YNL250W, strain rad50, hits give low values 0.992 | S. cerevisiae deletion strains, locus YNL271C, strain bni1, hits give low values 0.971 | S. cerevisiae deletion strains, locus YNL298W, strain CLA4, hits give low values 0.986 | S. cerevisiae deletion strains, locus YNL307C, strain MCK1, hits give low values 0.988 | S. cerevisiae deletion strains, locus YNL322C, strain KRE1 (second series), hits give low values 0.995 | S. cerevisiae deletion strains, locus YNL322C, strain KRE1, hits give low values 1.01 | S. cerevisiae deletion strains, locus YNR049C, strain mso1, hits give low values 0.973 | S. cerevisiae deletion strains, locus YNR052C, strain pop2, hits give low values 0.995 | S. cerevisiae deletion strains, locus YOL006C, strain TOP1, hits give low values 1.09 | S. cerevisiae deletion strains, locus YOL012C, strain htz1 0.886 | S. cerevisiae deletion strains, locus YOL147C, strain pex11, hits give low values 0.988 | S. cerevisiae deletion strains, locus YOR001W, strain rrp6, hits give low values 1.04 | S. cerevisiae deletion strains, locus YOR061W, strain CKA2, hits give low values 1.02 | S. cerevisiae deletion strains, locus YOR069W, strain VPS5, hits give low values 1.01 | S. cerevisiae deletion strains, locus YOR070C, strain gyp1, hits give low values 0.994 | S. cerevisiae deletion strains, locus YOR080W, strain dia2, hits give low values 0.988 | S. cerevisiae deletion strains, locus YOR083W, strain WHI5, hits give low values 1.06 | S. cerevisiae deletion strains, locus YOR106W, strain vam3, hits give low values 1.01 | S. cerevisiae deletion strains, locus YOR136W, strain idh2, hits give low values 0.985 | S. cerevisiae deletion strains, locus YOR144C, strain elg1, hits give low values 0.978 | S. cerevisiae deletion strains, locus YOR184W, strain ser1, hits give low values 0.982 | S. cerevisiae deletion strains, locus YOR265W, strain rbl2, hits give low values 1.01 | S. cerevisiae deletion strains, locus YOR270C, strain vph1, hits give low values 0.968 | S. cerevisiae deletion strains, locus YOR290C, strain snf2, hits give low values 0.939 | S. cerevisiae deletion strains, locus YOR316C, strain cot1, hits give low values 0.987 | S. cerevisiae deletion strains, locus YPL051W, strain arl3, hits give low values 1.02 | S. cerevisiae deletion strains, locus YPL055C, strain LGE1, hits give low values 1.07 | S. cerevisiae deletion strains, locus YPL078C, strain atp4, hits give low values 1 | S. cerevisiae deletion strains, locus YPL106C, strain sse1, hits give low values 0.977 | S. cerevisiae deletion strains, locus YPL240C, strain hsp82, hits give low values 0.99 | S. cerevisiae deletion strains, locus YPR119W, strain clb2, hits give low values 0.993 | S. cerevisiae deletion strains, locus YPR141C, strain kar3, hits give low values 0.989 | S. cerevisiae deletion strains, locus YPR163C, strain tif3, hits give low values 0.98 | S. cerevisiae deletion strains, locus YPR167C, strain met16, hits give low values 0.977 | S. cerevisiae deletion strains, strain wtn01, hits give low values 0.976 | S. cerevisiae strains, strain wild type, hits give low values 1.01
